Molecules are shown by their SMILES. Out of some 330,000 compounds screened, about 230 (0.07%) were called active. This is one part of a sample in which actives are shown more often than they occur. Unmarked numbers belong to inactive results.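 The calls were made as follows: active = more than half of a compound's replicate wells show inhibition beyond 50%, single wells judged on their own value; inconclusive = some, but no more than half, of replicates pass 50% inhibition; inactive = no replicate passes 50% inhibition.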

The assay deals with Lysine-specific demethylase 4C (Homo sapiens) (UniProt Q9H3R0). Description: JMJD2C H3K9me3 demethylation blockers – biochemical, fluorescence, DELFIA europium, primary screen (AID 2099).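 Also: signal counts dimethyl H3K9 product captured on neutravidin plate; 0% = median of DMSO wells and 100% = 0.3 times that DMSO median.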 The following applies: GST-JMJD2C(1-420) H3K9me3 demethylation, at 2.35 µM, stronger effect = higher value.
Lysine-specific demethylase 4C (Homo sapiens), sequence (Q9H3R0 1-420 limits assumed): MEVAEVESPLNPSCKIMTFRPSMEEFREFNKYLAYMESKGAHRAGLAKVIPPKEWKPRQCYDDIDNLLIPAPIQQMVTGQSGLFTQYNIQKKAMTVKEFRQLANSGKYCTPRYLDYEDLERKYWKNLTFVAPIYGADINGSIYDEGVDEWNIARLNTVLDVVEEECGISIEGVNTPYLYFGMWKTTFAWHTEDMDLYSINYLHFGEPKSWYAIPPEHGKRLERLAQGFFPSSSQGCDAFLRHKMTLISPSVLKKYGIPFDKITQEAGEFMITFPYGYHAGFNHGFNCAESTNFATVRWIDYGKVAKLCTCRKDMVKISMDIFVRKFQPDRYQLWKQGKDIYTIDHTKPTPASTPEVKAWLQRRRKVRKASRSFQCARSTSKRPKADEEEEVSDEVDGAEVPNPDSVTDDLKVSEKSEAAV
Turning to `COc1ccc(Cl)cc1N(CC(=O)N/N=C/c1ccc(OCC(N)=O)cc1)S(C)(=O)=O`, the inhibition was 4.78%.
For `COC(=O)c1cc(CNC(=O)CC(C)c2ccccc2)ccc1OC` (configuration not stated) the value was -9.06%; for `Cc1sc2ncn(CC(=O)NCCCC(=O)N(C)Cc3ccccc3)c(=O)c2c1C`, 3.53%.
For the compound `CCC(CO)Oc1cc(NC(=O)c2cccc(F)c2)c2ncn(C(C)C)c2c1` (configuration not stated), the inhibition was -5.85%.
For `CC1CCCCC1NC(=O)Cn1cnc2c1c(=O)n(C)c(=O)n2C` (configuration not stated) the value was 6.58%.
`COc1ccc(-c2nnc(SC(=O)N3c4ccccc4Sc4ccccc43)o2)cc1`: the inhibition is -0.278%.
As to `CC(C)C[C@@H](N)c1nnc(SCC(=O)c2ccc(Cl)cc2)o1`, the inhibition was -0.106%.
On to `CCC(=O)N1c2ccc(S(=O)(=O)NCc3ccco3)cc2CC1C` (configuration not stated), for which the inhibition was 15.7%.
For `CC(C)=CCN1CCN(Cc2cc3ccccc3[nH]2)CC1CCO` (configuration not stated) the value was -4.87%.
The result for `CCc1ccc[n+](-c2nc([O-])sc2C=O)c1` reads 22.8%.
On to `CCC1(C)N(O)C(C)(C)C(c2ccc(OC)cc2)=[N+]1[O-]` (configuration not stated), for which the inhibition is 1.82%.
As to `CCOc1cnc(-c2c(-c3ccccc3Cl)noc2C)o1`, the inhibition is 0.379%.
For the compound `O=C(N/C(=C\c1ccc([N+](=O)[O-])cc1)C(=O)N1CCOCC1)c1cccc(Br)c1`, the inhibition is -3.44%.
On to `C/C(=N\NC(=O)CCn1nc(C)cc1C)C(C)(C)C`, for which the inhibition was -1.66%.
For the compound `Cc1cc(NC(=O)[C@H](C)NC(=O)c2ccco2)ccc1Br`, the inhibition is -9.73%.
For `CCC(C(=O)NCCC(C)C)N(Cc1ccccc1Cl)C(=O)c1snc(C(N)=O)c1N` (configuration not stated) the value was -1.98%.
In the case of `COc1ccc(C(CC(=O)c2ccccc2)S(=O)(=O)c2ccccc2)cc1` (configuration not stated), the inhibition is -0.656%.
As to `COc1ccc([N+](=O)[O-])cc1NC(=O)CC1SC(=Nc2cccc(C)c2C)N(/N=C(\C)c2ccc(C)cc2)C1=O` (configuration not stated), the inhibition was -21.9%.
For `COc1cccc(COC(=O)C2CCN(S(=O)(=O)c3cccs3)CC2)c1OC` the value was -2.56%.
For `Nc1nc(NCC(=O)O)nc(N2CCCCCC2)c1[N+](=O)[O-]` the value was 21.9%; for `CCc1c(C)nc2c(OC)cccc2c1Cl`, 8.11%; for `CN(C)/C=N/c1cc(=O)n(C)c(=O)n1CC1CC1`, -0.734%.
The result for `CCOc1ccc(C(C)=O)cc1COC(=O)c1cnc(Cl)c(Cl)c1` reads -8.14%; that for `CCOc1ccc(NC(=O)CN(C)CC(=O)NC(C)c2ccccc2)cc1OCC` (configuration not stated), 2.69%; that for `COc1ccccc1C(=O)Nc1cccc(C(=O)N2CCOCC2)c1`, 4.92%.
With `C=CCN1C(=O)C(O)(CC(=O)c2ccc(Cl)cc2)c2ccccc21` (configuration not stated), the inhibition is -1.48%.
For the compound `COc1ccccc1OCC(=O)Nc1c2c(nn1-c1ccc(F)cc1)CS(=O)(=O)C2`, the inhibition was -10.7%.

Source of the values: PubChem BioAssay AID2099 (Broad Institute, 2009).
